{"source": "PubChem BioAssay (Tox21)", "note": "Inconclusive results are not listed. The source made the active and inactive calls. Calls come from the whole dose curve; as a rule, active = well fitted cell-killing curve with a large enough effect in the repeat runs; inconclusive = weak or mixed curves, or effect the other way; inactive = flat fitted curve, though single readings scatter. % is set by controls: 0 for no effect and ±100 for the full control effect; potency is the fitted concentration of half-maximal effect.", "data": [{"assay": "Nuclear factor erythroid 2-related factor 2/antioxidant responsive element (Nrf2/ARE) small molecule agonists: qHTS cell viability counter screen in human keratinocytes (AID 1919968); note: nearly all actives have a fitted effect of over 55% in size", "conditions": "KeratinoSens HaCaT ARE cells viability, CellTiter-Fluor, 24 h; series mostly up to 92.4 µM; activity change, negative = cytotoxicity: at the top concentration", "description": "U.S. Tox21 Program National Center for Advancing Translational Sciences [NCATS] Division of Preclinical Innovation [DPI] U.S. Environmental Protection Agency [EPA] National Institutes of Environmental Health Sciences [NIEHS] National Toxicology Program [NTP] U.S. Food and Drug Administration [FDA] Tox21 Assay Overview: Oxidative stress has been implicated in the pathogenesis of a variety of diseases ranging from cancer to neurodegeneration. The antioxidant response element (ARE) signaling pathway plays an important role in the amelioration of oxidative stress. The KeratinoSens (Givaudan, Switzerland) is an in vitro test method which quantifies luciferase induction as a measure of activation of Keap1-Nrf2-antioxidationt/electrophile response element (ARE) dependant pathway in HaCaT human keratinocytes stably transfected with a selectable plasmid. The KeratinoSens assay is a cell-based assay with a reporter cell line to detect potential skin sensitizers by their ability to induce the Nrf2/ARE-response. The activation of the report gene under culture conditions can be detected by ONE-Glo Luciferase Assay System (Promega, Madison, WI). This cell line has been used to screen the Tox21 10K compound library to identify agonists that induce oxidative stress. The cytotoxicity of the Tox21 compound library against the KS-ARE cell line was tested in parallel by measuring the cell viability using CellTiter- Fluor assay system (Promega, Madison, WI) in the same wells.\nTox21 Assay Protocol Summary: HaCaT derived cell line KeratinoSens were dispensed at 1,500 cells/5uL/well in 1536-well white wall/solid bottom plates using a Multidrop Combi (ThermoFisher Scientific, Waltham, MA) dispenser. After the assay plates were incubated at 37 C/5% CO2 for 5 h, 23 nL of compounds dissolved in DMSO, positive controls or DMSO only was transferred to the assay plate by a pintool workstation (Kalypsys, San Diego, CA). The plates were incubated at 37 C/5% CO2 for 23 h, followed by addition of 1uL/well of CellTiter-Fluor reagent into the assay plates using a Flying Reagent Dispenser (Aurora Discovery, San Diego, CA) for cell viability readout that measures cytotoxicity. After 1 h incubation at 37 C/5% CO2 the fluorescence intensity was measured using a ViewLux (PerkinElmer, Shelton, CT) plate reader.", "values": [{"molecule": "C=C(C)C(=O)OCCCCCCCCCCOC(=O)C(=C)C", "activity change, negative = cytotoxicity": "0.82% (inactive)"}, {"molecule": "C=CC(=O)OCCOCCOC(=O)C=C", "Potency": "54.7 µM (active)"}, {"molecule": "CC1CCCCC1", "activity change, negative = cytotoxicity": "-2.73% (inactive)"}, {"molecule": "BrC/C=C/CBr", "activity change, negative = cytotoxicity": "-3.14% [at 19 µM] (inactive)"}, {"molecule": "C[C@@H]1[C@H](O)[C@@H](C)/C=C/C=C\\C=C\\C=C\\C=C\\C=C\\C=C\\[C@H](O[C@@H]2O[C@H](C)[C@@H](O)[C@H](N)[C@@H]2O)C[C@@H]2O[C@](O)(C[C@@H](O)C[C@@H](O)[C@H](O)CC[C@@H](O)C[C@@H](O)CC(=O)O[C@H]1C)C[C@H](O)[C@H]2C(=O)O", "note": "(stereo in doubt)", "activity change, negative = cytotoxicity": "-7.84% (inactive)"}, {"molecule": "COc1cc2c(cc1OC)C(=O)CC2", "activity change, negative = cytotoxicity": "-3.5% [at 42.5 µM] (inactive)"}, {"molecule": "CC1(C)S[C@@H]2[C@H](N=CN3CCCCCC3)C(=O)N2[C@H]1C(=O)O", "activity change, negative = cytotoxicity": "-0.806% [at 42.5 µM] (inactive)"}, {"molecule": "CCc1ccc(C(=O)C(C)CN2CCCCC2)cc1", "note": "(stereo not given)", "activity change, negative = cytotoxicity": "2.24% [at 42.5 µM] (inactive)"}, {"molecule": "Cc1c(NC(C)C)c(=O)n(-c2ccccc2)n1C", "activity change, negative = cytotoxicity": "-1.1% [at 42.5 µM] (inactive)"}, {"molecule": "CCCCCCCCCCCCCCCCCCOS(=O)(=O)O", "Potency": "68.6 µM (active)"}, {"molecule": "C=C1CC[C@H](O)C/C1=C\\C=C1/CCC[C@]2(C)[C@@H]([C@H](C)CCCC(C)C)CC[C@@H]12", "activity change, negative = cytotoxicity": "-18.1% (inactive)"}, {"molecule": "CC(C)=CCC/C(C)=C/CC/C(C)=C/C(=O)OCC(=O)[C@@]1(O)CC[C@H]2[C@@H]3CCC4=CC(=O)C=C[C@]4(C)[C@H]3[C@@H](O)C[C@@]21C", "Potency": "6.68 µM (active)"}, {"molecule": "Cc1cc(=O)oc2cc(O[C@@H]3SC[C@@H](O)[C@H](O)[C@H]3O)ccc12", "activity change, negative = cytotoxicity": "-4.81% [at 42.5 µM] (inactive)"}, {"molecule": "Cc1ccc(-n2[nH]c(C)c(N=Nc3cccc(-c4cccc(C(=O)O)c4)c3O)c2=O)cc1C", "Potency": "26.6 µM (active)"}, {"molecule": "CN(C)CC/C=C1/c2ccccc2COc2ccc(CC(=O)O)cc21", "activity change, negative = cytotoxicity": "0.698% [at 42.5 µM] (inactive)"}, {"molecule": "CCOC(=O)c1ccc(OC(=O)CCCCCN=C(N)N)cc1", "activity change, negative = cytotoxicity": "2.21% [at 42.5 µM] (inactive)"}, {"molecule": "Cc1ccccc1C(=O)O", "activity change, negative = cytotoxicity": "3.64% (inactive)"}, {"molecule": "CCCCCCCCCC(=O)N(C)C", "activity change, negative = cytotoxicity": "-1.11% (inactive)"}, {"molecule": "CCCCCN(CCCCC)C(=O)C(CCC(=O)O)NC(=O)c1ccc(Cl)c(Cl)c1", "note": "(stereo not given)", "activity change, negative = cytotoxicity": "0.2% [at 42.5 µM] (inactive)"}, {"molecule": "COc1ccc(/C(C)=C/C(=O)O)c(OC)c1", "activity change, negative = cytotoxicity": "0.651% [at 42.5 µM] (inactive)"}, {"molecule": "Cc1cccc(C)c1OCC(=O)N[C@@H](Cc1ccccc1)[C@@H](O)C[C@H](Cc1ccccc1)NC(=O)[C@H](C(C)C)N1CCCNC1=O", "activity change, negative = cytotoxicity": "-24.1% [at 42.5 µM] (inactive)"}, {"molecule": "COc1ccc(CN(CCN(C)C)c2ncccn2)cc1", "activity change, negative = cytotoxicity": "1.26% [at 42.5 µM] (inactive)"}, {"molecule": "CCN1CCCC1CN", "note": "(stereo not given)", "activity change, negative = cytotoxicity": "18.8% [at 42.5 µM] (inactive)"}, {"molecule": "CC(=O)OCC(C)C", "activity change, negative = cytotoxicity": "-1.13% (inactive)"}, {"molecule": "COC(=O)C1=C(C)NC(C)=C(C(=O)OCCN2CCN(C(c3ccccc3)c3ccccc3)CC2)C1c1cccc([N+](=O)[O-])c1", "note": "(stereo not given)", "activity change, negative = cytotoxicity": "-2.79% [at 42.5 µM] (inactive)"}, {"molecule": "COC(=O)c1cccc(Cl)c1", "activity change, negative = cytotoxicity": "-0.643% (inactive)"}, {"molecule": "CN1CCCN=C1COC(=O)C(O)(c1ccccc1)C1CCCCC1", "note": "(stereo not given)", "activity change, negative = cytotoxicity": "0.118% [at 42.5 µM] (inactive)"}, {"molecule": "CC(=O)CC(C)C", "activity change, negative = cytotoxicity": "-0.299% (inactive)"}, {"molecule": "CC1=CC(=O)CC(C)(C)C1(O)/C=C/C(C)=C\\C(=O)O", "note": "(stereo not given)", "activity change, negative = cytotoxicity": "0.407% (inactive)"}, {"molecule": "NS(=O)(=O)c1cc(C2(O)NC(=O)c3ccccc32)ccc1Cl", "note": "(stereo not given)", "activity change, negative = cytotoxicity": "-0.597% [at 42.5 µM] (inactive)"}, {"molecule": "CN(C)Cc1ccccc1", "activity change, negative = cytotoxicity": "1.23% (inactive)"}, {"molecule": "Nc1ccc(S(=O)(=O)Nc2ccccc2)cc1", "activity change, negative = cytotoxicity": "-4.92% [at 42.5 µM] (inactive)"}, {"molecule": "OC[C@@H](O)[C@H](O)[C@@H](O)[C@@H](O)CO", "activity change, negative = cytotoxicity": "1.57% (inactive)"}, {"molecule": "CC(C)(O)c1ccc(CNC(=O)c2cccnc2Oc2ccc3nonc3c2)cc1", "activity change, negative = cytotoxicity": "-6.3% (inactive)"}, {"molecule": "COc1c(C)c2c(c(O)c1C/C=C(\\C)CCC(=O)O)C(=O)OC2", "activity change, negative = cytotoxicity": "1.08% [at 42.5 µM] (inactive)"}, {"molecule": "CC(C)(O)c1ccc(CNC(=O)c2cccnc2Oc2ccc(F)cc2)cc1", "activity change, negative = cytotoxicity": "-6.45% (inactive)"}, {"molecule": "Cc1cccc(C(C)(C)C)c1O", "activity change, negative = cytotoxicity": "-0.113% (inactive)"}, {"molecule": "CCC(CO)(CO)COCC(CC)(CO)CO", "activity change, negative = cytotoxicity": "-6.05% (inactive)"}, {"molecule": "CC(C)(C)C(=O)/C=C/c1ccc(Cl)cc1", "activity change, negative = cytotoxicity": "6.33% (inactive)"}, {"molecule": "CC(=O)Nc1ccc(S(=O)(=O)Nc2cc(C)on2)cc1", "activity change, negative = cytotoxicity": "-2.29% [at 42.5 µM] (inactive)"}]}]}
